# High-throughput results from PubChem.
# Rows were chosen to be rich in hits. Some 5.7% of all compounds tested hit in one or more screens of this group.
# rCAG binder: r(CAG) repeat RNA binding | 370,000 tested, 1.3% active | AID 651821 | TO-PRO-1 dye displacement fluorescence | inhibition, % at 3 µM;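 active means inhibition above the plate cutoff, the mean of all test compounds on that plate plus 3 SD, cut at about 35% in these data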;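 further: 0% = DMSO alone and 100% = 100 µM mitoxantrone as full dye displacement; higher means more dye released from RNA so lower well fluorescence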
# FAS TE block: FAS thioesterase (human) inhibition. inhibition, % at 15 µM. recombinant FAS-TE, OMFH fluorogenic substrate, fluorescence endpoint. P49327. 360,000 tested, 0.67% active;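 active means compounds whose normalised, plate-corrected inhibition of enzyme fluorescence in the single-dose primary screen is 50% or more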;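 further: 0% = DMSO with enzyme and 100% = substrate without enzyme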
# GRIN3A LBD mod: modulates the human NR3A ligand-binding domain; NR3A LBD differential scanning fluorimetry, Tm shift; 0% = protein alone, 100% = glycine-bound protein; Tm shift relative to glycine control, % at 25 µM; 340,000 tested, 2.5% active; AID 1259313;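 active means melting temperature shift of at least 10% of the positive control shift, at one fixed dose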
# MPTP block: inhibitors of mitochondrial permeability transition pore; inhibition, % at 10 µM; 360,000 tested, 1.4% active; isolated mouse mitochondria, Ca2+ swelling absorbance, 30 min;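 active means inhibition of 50% or more, scaled per plate between neutral and stimulator controls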;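 further: 0% = DMSO wells given calcium and 100% = 1 mM EGTA wells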
# Myeloid diff MLP: myeloid differentiation induction; ER-HoxA9 myeloid progenitors, lysozyme-GFP differentiation, flow cytometry; calls only at 10 µM; 360,000 tested, 1% active; AID 624256;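 active means normalized GFP-positive differentiation at or above the plate's own cutoff, the solvent-only control mean plus 3 SD; inconclusive means no clear call, values can overlap the other calls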;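 further: cells exposed to compound for four days before flow analysis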
# * hit, by the source's call; i = inactive; ? = inconclusive; . = no result shown; + = active, no number; ! = not active in a repeat.
SMILES,rCAG binder,FAS TE block,GRIN3A LBD mod,MPTP block,Myeloid diff MLP
CCCc1nnc(NC(=O)c2nc(S(=O)(=O)Cc3cccc(C)c3)ncc2Cl)s1,35*,10,0,-1,i
O=C(/C=C/c1ccc2ccccc2n1)c1cc(Cl)ccc1O,18,14,4,0,+
O=C(Nc1cccc(-c2cn3ccccc3n2)c1)c1cccc(Cl)c1,3,12,16*,1,i
COc1ccc(C(=O)/C=C(\Nc2ccc(F)cc2)c2ccc(OC)cc2OC)c(OC)c1,7,.,.,.,.
COCCCNCCCOc1ccc(C)cc1Br,0,-12,-9,2,+
CC(C)NC(=O)C1(C)CN(S(C)(=O)=O)CC(=O)N1Cc1ccc2c(c1)OCO2 (stereo not given),3,.,.,-1,i
CN(C)CCN(C(=O)c1cccc(Cl)c1)c1nc2c(Cl)cccc2s1,-3,14,0,1,i
CCOc1cc(/C=N/NC(=O)c2ccc(=O)n(C)c2)ccc1O,-4,-5,1,0,i
CCCNC(=S)N1CC2(C)CN(C(=O)C(=O)OC)CC(C)(C1)C2=O,-2,-3,-1,-1,i
COc1cc(OC)cc(C(=O)N[C@H](C(=O)OCC(N)=O)C(C)C)c1,-5,-8,11*,-1,i
O=C(Nc1ccccn1)c1ccc(-c2ccccc2)cc1,2,17,36*,8,i
CC(=O)Nc1ccc(S(=O)(=O)Nc2nccc(/C=C/c3ccc(Cl)cc3)n2)cc1,11,-6,12*,0,i
CC(=O)Oc1cc(C(=O)OCC(=O)NC23CC4CC(CC(C4)C2)C3)cc(OC(C)=O)c1OC(C)=O,53*,-4,1,1,i
C/C(=N\Nc1cc(-c2ccccc2)nc(-c2ccc(Br)cc2)n1)c1cccc(N)c1,43*,33,29*,4,i
O=C(NCCc1ccccc1F)c1cccc2cccnc12,3,-5,-3,2,+
O=C(O)Cn1c(SCCOc2ccccc2)nc2ccccc21,5,4,-1,0,i
Nc1ccc(C(=O)OCC(=O)N2CCc3ccccc3C2)cc1[N+](=O)[O-],3,23,-1,1,i
Cc1ccc(NC(=S)NNc2ncc(C(F)(F)F)cc2Cl)cc1,1,-2,-5,-6,i
CCOC(=O)C1=C(C(=O)OCC)C2N(Cc3ccc(C#N)cc3)c3ccccc3[C@@]23C[C@@H](C(=O)OC)N(S(=O)(=O)c2ccccc2)C3=N1 (stereo not given in full),16,.,.,.,.
Cc1occc1C(=O)Nc1ccc(OCc2ccccc2)cc1,-2,20,26*,-2,i
O=c1cc(CN2CCOCC2)c2ccc(O)c(O)c2o1,2,-5,2,0,i
COc1ccc(/C=C2\SC(=NCc3ccccc3)NC2=O)cc1,8,-4,17*,2,i
C=CCn1ccc(O)c(Cc2ccc(Cl)cc2)c1=O,-2,-7,3,-1,i
CCOc1ccc(Nc2nc(NCc3ccco3)nc(N)c2[N+](=O)[O-])cc1,3,0,12*,2,i
Cc1nnc(-n2cccc2)s1,1,.,.,.,.
SMILES,rCAG binder,FAS TE block,GRIN3A LBD mod,MPTP block,Myeloid diff MLP
CC1CC1C(=O)OCC(=O)Nc1ccc(S(=O)(=O)N2CCOCC2)cc1 (stereo not given),5,5,0,0,i
COc1ccc(-c2csc(NC(=S)NC(=O)c3ccco3)n2)cc1Br,4,0,-3,4,i
CCOc1ccc2nc(N/C(N)=N/C(=S)Nc3cccc(OC)c3)nc(C)c2c1,13,42,14*,2,i
O=C(/C=C/c1cn(CC(O)CN2CCCCC2)c2ccccc12)c1cccs1 (stereo not given),4,-31,-6,23,+
CSc1nc(-c2ccc(F)cc2)cc(=O)[nH]1,1,-7,-13,1,i
CCN(CC)CCN(C(=O)c1ccc(S(=O)(=O)N(CC)c2ccccc2)cc1)c1nc2c(OC)ccc(OC)c2s1,1,34,12*,-1,i
CCOC(=O)c1ccc(N=c2sc(C(=O)OC)cc(=O)n2CCCN2CCOCC2)cc1,2,-5,-3,1,+!
Cc1cc(C)nc(SCc2ccc(C(=O)N/N=C/c3ccccc3C(=O)O)cc2)n1,9,-4,1,-2,i
CCNC(=S)N1CCn2c(nc3ccccc32)C1,-1,-8,12*,0,i
[O-][n+]1c(/C=C/c2ccccc2)ccc2ccccc21,-2,4,19*,0,i
Cc1cccc(-n2c(O)c(/C=N/NC(=O)c3ccccc3Cl)c3ccccc3c2=O)n1,14,-11,-1,-1,i
CCOc1ccc(OCCCC(=O)NCCc2ccc(OC)cc2)cc1,-6,-3,34*,-1,i
CC(C)[C@H](NC(=O)c1ccco1)C(=O)OCC(=O)c1ccc(Br)s1,18,5,0,-1,i
O=C(CCc1nnc(Cc2c[nH]c3ccccc23)o1)NC1CCCC1,-1,1,-1,2,i
CC(C)(C)NC(=O)CSc1nc2ccccc2n1-c1ccccc1,0,5,-4,-2,i
c1ccc(CNc2ncnc3sccc23)cc1,3,-5,1,26,i
CCOc1cc(C)c(Cl)cc1S(=O)(=O)NCc1ccco1,-2,3,20*,1,i
COc1ccc(/C=C2\SC(=S)N(CCC(=O)N3CCCCC3)C2=O)cc1,6,4,0,2,+
CC(C)c1c(C(=O)N/N=C/c2ccsc2)nnn1-c1nonc1N,2,0,6,2,i
Cc1ccc(N2C(=O)C(Cl)=C(NCCO)C2=O)c(C)c1,-2,4,361*,2,i
Cc1sc2nc(SCC(=O)c3cccs3)n(Cc3ccco3)c(=O)c2c1C,10,26,11*,0,+
Cc1cc2nc(-c3ccccc3)c(Cc3cccc(Cl)c3)n2c(C)c1Br,52*,14,.,1,i
CC(=O)c1c(OCC(=O)O)ccc2c(C)cc(=O)oc12,5,-7,-15,-2,i
COc1cc2c(c(OC)c1OC)CC(c1ccccc1)=C(c1ccccc1)CC2NC(=O)C(F)(F)F (stereo not given),3,.,.,.,.
COc1ccc(CNC(=O)NC2CCCCC2)cc1,-2,-3,1,0,i
CN1CCN(C(c2ccc(F)cc2)c2ccc3cccnc3c2O)CC1 (stereo not given),.,-8,5,-2,i
